For 27 molecules, Potency and outcome results are on record in PubChem BioAssay (NCATS).

Values joined by “and” are separate entries in the source; they are usually repeats but may differ in a detail not shown here. Equal values may be shown once. Inconclusive results are not listed. A structure can be active in one record and inactive in another. Active and inactive are the calls of the source. Unless noted, calls come from the whole dose curve; as a rule, active = well fitted curve in the direction sought with a large enough effect; inconclusive = small, poorly fitted or top-dose-only effect, or another doubt; inactive = no such curve, though single readings can be large; an effect the other way counts as inactive or inconclusive.

Assay [1] can be described thus: Cellular Toxicity (caspase-3) NIH 3T3 (AID 666). Note: potency is the fitted concentration of half-maximal effect. Summed up: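 Mouse NIH 3T3 fibroblasts (1000 cells/well) were treated with compound for 16 hr at 37°C in complete medium; caspase-3/7 activity was read by Caspase-Glo luminescence. Normalized to DMSO and 100 uM tamoxifen; AC50 from Hill fits.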
The nature of assay [2]: Cellular Toxicity (caspase-3) Renal Proximal Tubule (AID 667).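 Note: cells exposed to compound for 16 hours at 37 °C before detection.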 An outline of the steps: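 Luminescent caspase 3/7 signal from peptide-aminoluciferin cleavage measures apoptosis in freshly isolated rat kidney proximal tubule cells after 16 h compound exposure. Concentration-response data are normalized to DMSO and 10 uM staurosporine, and AC50 values come from Hill equation fits.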

Assay [3] is described as follows: Confirmation and Secondary Assay for Modulators of Hemoglobin Beta Chain Splicing at IVS2 654 locus (AID 910).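 Note: HeLa cells stably carrying EGFP split by mutant beta-globin IVS2-654 intron.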 An outline of the steps: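 HeLa cells stably expressing EGFP interrupted by β-globin IVS2-654 intron, seeded overnight in Opti-MEM/2% FCS, then treated 2 days at 37 °C. Restored splicing read as total peak GFP intensity per well by laser scanning cytometry (488 nm excitation, 500–520 nm emission); 500 nM antisense PNA as control.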

Assay [4] in a line: Cell Viability - LYMP2-001 (AID 921).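 Note: cells exposed to compound for 24 h at 37 °C; nearly all actives have a fitted effect of over 70% in size.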 Note: potency is the fitted concentration of half-maximal effect. Summed up:
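CellTiter-Glo luminescence (intracellular ATP) after 24 hr compound exposure at 37 C, 2500 lymphoblastoid cells/well in complete medium. AC50 fitted with standard Hill equation; tetraoctylammonium bromide positive control.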

The nature of assay [5]: Confirmation and Secondary Assay for Modulators of Hemoglobin Beta Chain Splicing at IVS2 705 locus (AID 930).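 Note: HeLa cells stably expressing the EGFP-705 splicing reporter; GFP fluorescence per well restored by corrected splicing of the IVS2-705 intron in EGFP; series mostly up to about 46 µM.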 An outline of the steps:
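HeLa IVS2-705 EGFP reporter cells, 500/well, compound 2 d at 37C; correct splicing yields fluorescent EGFP. Control: 500 nM antisense PNA. Read-out: total peak GFP intensity.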

A short description of assay [6]: MultiTox-Fluor Cytotoxicity Assay - LYMP1-001 - Dead Cells (AID 946). Note: potency is the fitted concentration of half-maximal effect. Summed up: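 Cytotoxicity as increased dead-cell protease fluorescence (bis-AAF-R110, 485/520 nm), read 60 min after MultiTox-Fluor reagent. Human lymphoblastoid line exposed 16 h; Hill-fitted AC50, with DMSO as 0% and 15 uM tetraoctylammonium bromide as 100%.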
Assay [7] in a line: MultiTox-Fluor Cytotoxicity Assay - LYMP1-001 - Live Cells (AID 947).
A short description of assay [8]: Cell Viability - LYMP1-002 - Assay at 16 hr (AID 948). Note: potency is the fitted concentration of half-maximal effect. Summed up:
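LYMP1-002 human lymphoblastoid cells, 2500/well; 5 hr 37 C; cpd 16 hr 37 C; CellTiter-Glo 30 min RT; luminescence (ATP). Concentration-response, Hill-fit AC50. Pos ctrl tetraoctylammonium bromide.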

The target of assay [9] is Guanine nucleotide-binding protein G(i) subunit alpha-1 (Homo sapiens) (UniProt P63096). The experiment in a line: qHTS Assay for Inhibitors of RGS12 GoLoco Motif Activity (Green Fluorophore) (AID 879).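 Note: negative values mean loss of peptide binding seen as reduced polarization.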 Summed up: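 Fluorescence polarization assay: 50 nM Gαi1 with 10 nM FITC-labeled RGS12 GoLoco peptide in 10 mM Tris pH 7.5, 150 mM NaCl, 0.1 mM GDP, 0.05% NP40, 10 min at room temperature with compound.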

For assay [10], the target named is Cytochrome P450 2C9 (Homo sapiens) (UniProt P11712). The experiment in a line: qHTS Assay for Inhibitors and Substrates of Cytochrome P450 2C9 (AID 883). Note: nearly all actives have a fitted effect of over 60% in size. Note: potency is the fitted concentration of half-maximal effect. An outline of the steps: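 Signal: luciferase luminescence reporting luciferin produced by CYP2C9. Conditions: 10nM enzyme, Luciferin-H 100uM at KM, 25mM KPO4, 37C, 60 min NADPH-driven reaction. Reference: 57uM sulphaphenazole as 100% inhibition.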
Background: Quantitative high-throughput screening tests each substance at several concentrations.

Assay [11] addresses Cytochrome P450 3A4 (Homo sapiens) (UniProt P08684). The assay can be described thus: qHTS Assay for Activators of Cytochrome P450 3A4 (AID 885). Note: nearly all actives have a fitted effect of over 65% in size. Note: potency is the fitted concentration of half-maximal effect. An outline of the steps:
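Signal was normalized against complete inhibition by 57 uM ketoconazole. The reaction used 20nM CYP3A4 with 25uM Luciferin-PPXE, 10-min compound preincubation and a 60-min NADPH-supported step at RT.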

Assay [12] has as its target Cytochrome P450 2D6 (Homo sapiens) (UniProt P10635). The assay can be described thus: qHTS Assay for Inhibitors and Substrates of Cytochrome P450 2D6 (AID 891). Note: nearly all actives have a fitted effect of over 60% in size. Note: potency is the fitted concentration of half-maximal effect. Summed up: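 Human CYP2D6 (5 nM) with 30 uM Luciferin-ME EGE (at Km) in 100 mM KPO4, compound preincubated 10 min, then NADPH regeneration system for 60 min at room temperature. Luciferin read by luminescence; normalized to 1.43 uM quinidine.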

Assay [13] addresses Cytochrome P450 2C19 (Homo sapiens) (UniProt P33261). The experiment in a line: qHTS Assay for Inhibitors and Substrates of Cytochrome P450 2C19 (AID 899). Note: nearly all actives have a fitted effect of over 60% in size. Note: potency is the fitted concentration of half-maximal effect. An outline of the steps:
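Signal comes from luciferase acting on luciferin released by CYP2C19-mediated hydroxylation of Luciferin-H EGE, 10uM (KM). Assay mix: 5nM enzyme, 50mM KPO4; 60 min at 37C with NADPH regeneration. Data normalized against 57uM ketoconazole.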

Assay [14] is described as follows: qHTS Assay for Identification of Small Molecule Agonists for Thrombopoietin (TPO) Signaling Pathway (AID 917). Summed up:
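Activators of TPO signaling were sought in murine Ba/F3 cells transfected with the human receptor, using a luciferase gene driven by the Glycoprotein IIb promoter; 24-hr compound exposure at 37 C alongside 26 pM TPO, in IL-3-free medium.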

Assay [15] deals with Muscarinic acetylcholine receptor M1 (Rattus norvegicus) (UniProt P08482). The experiment in a line: qHTS Assay for Antagonists of Acetylcholine Muscarinic M1 Receptor: Kinetic Measurement of Intracellular Calcium Response (AID 943). Note: nearly all actives have a fitted effect of over 75% in size. Note: potency is the fitted concentration of half-maximal effect. Summed up: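 CHO cells stably expressing rat M1 were loaded with no-wash Fluo-4 dye for 1 h at 37C, pre-incubated 10 min with compound, then challenged with EC80 carbachol (100 nM final); kinetic calcium read 4 min, peak/basal ratio.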

Assay [16] has the same target. The assay can be described thus: qHTS Assay for Antagonists of Acetylcholine Muscarinic M1 Receptor: Measurement of IP-One Response (AID 944). Note: nearly all actives have a fitted effect of over 75% in size. Note: potency is the fitted concentration of half-maximal effect. Summed up:
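CHO cells expressing rat M1 receptor, recovered overnight, were pre-incubated 10 min with compound, then stimulated 30 min with carbachol at EC80 (200 nM) in LiCl-containing buffer, pH 7.4. IP1 accumulation was read by HTRF (620/665 nm).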

In assay [17] the target is Pyruvate kinase (Leishmania mexicana) (UniProt Q27686). The experiment in a line: qHTS Validation Assay for Inhibitors of Leishmania Mexicana Pyruvate Kinase (AID 945). Summed up:
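Eight-point qHTS titrations; enzyme 0.2 nM LmPYK (E451W mutant); substrates 0.5 mM PEP, 0.1 mM ADP; 7 mM MgCl2; 1 h room temperature; PKLight luminescence normalized to neutral control.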

Assay [18] has as its target Cytochrome P450 3A4 (Homo sapiens) (UniProt P08684). The experiment in a line: qHTS Assay for Inhibitors and Substrates of Cytochrome P450 3A4 (AID 884). Note: nearly all actives have a fitted effect of over 50% in size. Note: potency is the fitted concentration of half-maximal effect. An outline of the steps:
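20 nM human CYP3A4 with 25 uM Luciferin-PPXE (at KM) in 200 mM KPO4, preincubated 10 min with compound; NADPH regeneration started a 60 min RT reaction. Luciferin detected by luminescence, normalized to 57 uM ketoconazole as full inhibition.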

Assay [19] can be described thus: qHTS Assay for Identification of Small Molecule Antagonists for NFkB Signaling Pathway (AID 895; active = well fitted inhibition curve with a large enough effect in the signal ratio, with a control signal flat, not every such curve was filed as active; the % refers to the signal ratio). Summed up:
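ME-180 NFkB-bla cells (beta-lactamase under NFkB response element), plated overnight, treated with compound then 10 pM TNF alpha (about EC50) for 5 hrs at 37 C. LiveBLAzer FRET read at 460/530 nm emission, 405 nm excitation.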

Assay [20] in a line: qHTS Assay for Identification of Small Molecule Antagonists for Thrombopoietin (TPO) Signaling Pathway (AID 918). Note: potency is the fitted concentration of half-maximal effect; nearly all actives have a fitted effect of over 60% in size. Conditions: TPO-dependent cell signaling reporter, antagonist mode. Summed up: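 Murine Ba/F3 cells stably expressing human TPO receptor and a Glycoprotein IIb promoter–luciferase reporter were IL-3-starved overnight, treated with compounds plus TPO (26 pM final, its EC50) for 24 hrs at 37 C, then read by luminescence.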

Sequence of Cytochrome P450 2C19 (Homo sapiens) (P33261 whole entry, looked up): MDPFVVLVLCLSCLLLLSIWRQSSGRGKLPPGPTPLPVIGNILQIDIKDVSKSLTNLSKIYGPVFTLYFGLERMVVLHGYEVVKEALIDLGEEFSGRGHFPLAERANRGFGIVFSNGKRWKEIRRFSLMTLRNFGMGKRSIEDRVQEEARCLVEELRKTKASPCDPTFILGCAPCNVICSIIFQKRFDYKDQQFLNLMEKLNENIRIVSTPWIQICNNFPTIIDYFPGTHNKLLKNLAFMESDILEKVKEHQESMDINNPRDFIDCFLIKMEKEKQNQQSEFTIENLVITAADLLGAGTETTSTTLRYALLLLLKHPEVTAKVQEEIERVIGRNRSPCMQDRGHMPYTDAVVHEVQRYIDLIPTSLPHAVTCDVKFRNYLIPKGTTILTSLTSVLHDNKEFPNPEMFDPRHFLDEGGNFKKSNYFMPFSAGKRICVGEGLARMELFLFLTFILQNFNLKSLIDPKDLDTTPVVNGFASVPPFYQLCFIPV
Sequence of Cytochrome P450 2C9 (Homo sapiens) (P11712 whole entry, looked up): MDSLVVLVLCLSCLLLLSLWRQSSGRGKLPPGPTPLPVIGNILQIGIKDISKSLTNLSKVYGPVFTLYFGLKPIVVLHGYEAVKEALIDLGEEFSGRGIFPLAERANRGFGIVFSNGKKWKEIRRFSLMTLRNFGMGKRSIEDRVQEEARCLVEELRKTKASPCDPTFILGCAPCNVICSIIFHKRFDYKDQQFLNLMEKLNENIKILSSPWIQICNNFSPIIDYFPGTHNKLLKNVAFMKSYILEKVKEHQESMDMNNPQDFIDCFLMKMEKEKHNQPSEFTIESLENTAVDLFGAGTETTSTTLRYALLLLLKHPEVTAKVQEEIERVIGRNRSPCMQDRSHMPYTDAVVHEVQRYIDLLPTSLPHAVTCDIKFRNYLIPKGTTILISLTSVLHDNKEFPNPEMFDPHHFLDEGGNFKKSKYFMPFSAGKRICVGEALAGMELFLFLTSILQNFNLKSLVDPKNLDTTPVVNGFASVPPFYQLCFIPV
Sequence of Pyruvate kinase (Leishmania mexicana) (Q27686 2-499 E452W): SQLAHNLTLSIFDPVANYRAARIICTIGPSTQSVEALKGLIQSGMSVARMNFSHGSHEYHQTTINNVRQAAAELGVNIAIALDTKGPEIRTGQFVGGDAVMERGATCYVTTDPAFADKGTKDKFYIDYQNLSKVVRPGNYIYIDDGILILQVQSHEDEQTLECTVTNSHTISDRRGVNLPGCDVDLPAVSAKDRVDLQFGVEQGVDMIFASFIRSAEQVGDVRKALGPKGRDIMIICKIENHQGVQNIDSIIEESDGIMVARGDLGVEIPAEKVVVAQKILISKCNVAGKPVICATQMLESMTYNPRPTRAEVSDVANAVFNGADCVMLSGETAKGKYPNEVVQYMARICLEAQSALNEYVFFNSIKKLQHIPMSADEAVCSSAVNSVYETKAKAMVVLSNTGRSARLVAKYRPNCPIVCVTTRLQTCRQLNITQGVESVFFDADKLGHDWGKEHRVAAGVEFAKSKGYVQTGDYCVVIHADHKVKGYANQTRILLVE
Sequence of Cytochrome P450 3A4 (Homo sapiens) (P08684 whole entry, looked up): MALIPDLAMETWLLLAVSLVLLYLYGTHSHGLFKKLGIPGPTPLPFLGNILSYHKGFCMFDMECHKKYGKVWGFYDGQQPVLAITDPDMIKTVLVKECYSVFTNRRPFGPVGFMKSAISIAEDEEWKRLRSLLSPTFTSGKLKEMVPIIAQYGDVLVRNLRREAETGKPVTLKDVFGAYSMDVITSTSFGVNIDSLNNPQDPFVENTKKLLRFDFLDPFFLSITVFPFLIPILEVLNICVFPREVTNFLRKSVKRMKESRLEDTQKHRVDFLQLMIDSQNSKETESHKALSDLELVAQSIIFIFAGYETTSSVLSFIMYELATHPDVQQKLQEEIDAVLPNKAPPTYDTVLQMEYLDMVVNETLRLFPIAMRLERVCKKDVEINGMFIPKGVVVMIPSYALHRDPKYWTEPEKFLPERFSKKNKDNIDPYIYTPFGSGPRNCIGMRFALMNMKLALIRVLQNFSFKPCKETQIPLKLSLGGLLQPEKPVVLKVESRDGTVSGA
Sequence of Cytochrome P450 2D6 (Homo sapiens) (P10635 whole entry, looked up): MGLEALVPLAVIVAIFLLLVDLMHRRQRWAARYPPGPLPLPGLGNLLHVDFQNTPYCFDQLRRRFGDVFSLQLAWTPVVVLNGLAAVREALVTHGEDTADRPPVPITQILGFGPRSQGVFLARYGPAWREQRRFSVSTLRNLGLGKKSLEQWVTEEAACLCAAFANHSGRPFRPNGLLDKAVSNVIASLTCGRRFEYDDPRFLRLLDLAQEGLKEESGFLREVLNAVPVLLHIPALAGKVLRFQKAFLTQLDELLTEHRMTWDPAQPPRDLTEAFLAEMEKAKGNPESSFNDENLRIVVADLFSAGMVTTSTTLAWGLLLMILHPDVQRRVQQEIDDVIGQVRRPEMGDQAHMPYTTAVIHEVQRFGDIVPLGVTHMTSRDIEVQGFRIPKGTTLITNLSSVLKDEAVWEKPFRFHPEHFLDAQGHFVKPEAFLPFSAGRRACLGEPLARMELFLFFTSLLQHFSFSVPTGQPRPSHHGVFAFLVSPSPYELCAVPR
Sequence of Muscarinic acetylcholine receptor M1 (Rattus norvegicus) (P08482 whole entry, looked up): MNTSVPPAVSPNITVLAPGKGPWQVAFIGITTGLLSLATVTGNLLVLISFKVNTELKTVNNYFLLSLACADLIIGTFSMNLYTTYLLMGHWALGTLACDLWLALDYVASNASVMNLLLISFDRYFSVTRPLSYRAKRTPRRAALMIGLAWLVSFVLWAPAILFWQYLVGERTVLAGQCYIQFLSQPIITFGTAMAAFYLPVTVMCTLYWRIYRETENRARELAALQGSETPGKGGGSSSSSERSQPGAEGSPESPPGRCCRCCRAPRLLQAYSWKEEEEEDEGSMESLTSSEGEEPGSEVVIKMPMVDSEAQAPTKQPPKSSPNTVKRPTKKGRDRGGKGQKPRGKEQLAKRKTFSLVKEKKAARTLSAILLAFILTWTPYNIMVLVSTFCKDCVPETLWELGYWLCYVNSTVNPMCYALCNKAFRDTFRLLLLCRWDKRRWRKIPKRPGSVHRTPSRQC
Sequence of Guanine nucleotide-binding protein G(i) subunit alpha-1 (Homo sapiens) (P63096 whole entry, looked up): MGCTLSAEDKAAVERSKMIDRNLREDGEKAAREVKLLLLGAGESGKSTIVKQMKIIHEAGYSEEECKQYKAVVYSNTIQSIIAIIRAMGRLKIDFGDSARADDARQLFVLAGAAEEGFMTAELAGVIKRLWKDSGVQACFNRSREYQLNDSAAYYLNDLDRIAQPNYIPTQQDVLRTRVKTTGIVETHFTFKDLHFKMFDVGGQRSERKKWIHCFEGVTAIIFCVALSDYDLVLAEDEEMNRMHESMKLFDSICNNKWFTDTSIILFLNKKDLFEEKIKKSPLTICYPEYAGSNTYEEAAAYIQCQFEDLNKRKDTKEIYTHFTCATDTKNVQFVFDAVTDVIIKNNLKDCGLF

With `Nc1c2ccccc2nc2ccccc12`, the Potency is 39.8 µM (active) in assay [1], 12.6 µM (active) in assay [4], 12.6 µM (active) in [6] and 15.8 µM (active) in [8]. Also, the result in [2], in assay [3] and in assay [5] was inactive. Also, in assay [7], the Potency entry was “inactive”.

Take `Cn1cnc2c(NCc3ccccc3)nc(NCCO)nc21`: the molecule was classed as inactive in assay [9], in assay [14] and in assay [17]. Further, the Potency entry in assay [10], in assay [11], in [13], in [15] and in assay [16] was “inactive” each time. The Potency in [12] was 3.16 µM (active) and 1.26 µM (active).

On to `CCCCC(CC)COC(=O)c1ccccc1C(=O)O` (configuration not stated), for which the Potency entry in assay [1], in assay [18], in [4], in assay [6], in [7] and in assay [8] was “inactive” throughout. For the same molecule, in [2], the result was inactive.

For `Cc1cc(C(C)(C)C)c(O)c(C(C)(C)C)c1`, the Potency entry in assay [1], in assay [18], in assay [4], in assay [6], in assay [7] and in assay [8] was “inactive” in each case. The result in [2], in [3] and in assay [5] was inactive.

Take `Nc1ccc(O)cc1`: the Potency entry in assay [1] is “inactive”. Moreover, the Potency in assay [8] is 50.1 µM (active).

As for `C1N2CN3CN1CN(C2)C3`, in [18], the Potency entry is “inactive”. Besides, the molecule was classed as inactive in assay [3] and in [5].

On to `CN(C)c1cc2c(Nc3ccc4c(cnn4Cc4ccccc4)c3)ncnc2cn1`, for which the result in assay [9] and in [17] was inactive. Also, the values for the Potency in assay [18] and in assay [16] were 5.01 µM (active) and 11.2 µM (active), respectively. For the same molecule, the Potency result in [11] was “inactive”.

Regarding `COc1ccccc1N1CCN(CCN2C(=O)CC3(CCCC3)CC2=O)CC1`, the call in assay [9] and in [17] was inactive. In addition, the Potency entry in assay [11] is “inactive”.

As for `CN(C(=O)C(Cl)Cl)c1ccc(OC(=O)c2ccco2)cc1`, the Potency result in [18] is “inactive”.

Turning to `NC(N)=NCCCCN=C(N)N`, the result in assay [9], in assay [19], in [3], in assay [14], in [5] and in assay [17] was inactive. The Potency in assay [16] is 10 µM (active).

Turning to `C[N+](C)(C)CCO`, the result in assay [9], in [3], in [14], in [5] and in assay [17] was inactive. Also, the Potency in assay [18] was 31.6 µM (active). Also, the Potency entry in assay [16] was “inactive”.

Regarding `O=C(O)Cc1ccc(OCCNC[C@H](O)c2ccccc2)cc1`, in assay [18], the Potency entry was “inactive”.

As for `CC(NCCC(c1ccccc1)c1ccccc1)c1ccccc1` (configuration not stated), the result in [3] and in [5] was inactive.

For the molecule `O=[N+]([O-])c1ccc(-c2nc(-c3ccc(F)cc3)c(-c3ccncc3)[nH]2)cc1`, the molecule was called inactive in assay [9] and in assay [17]. Moreover, the Potency in assay [18] is 0.158 µM (active); in assay [20], 12.6 µM (active). Besides, the Potency result in assay [11] and in assay [15] was “inactive” throughout.

`C[C@@H](C1=C(CCN(C)C)Cc2ccccc21)c1ccccn1`: the Potency in assay [10] is 0.501 µM (active); in [13], 2.51 µM (active).

In the case of `OC(CCCN1CCCCC1)(c1ccccc1)c1ccccc1`, in assay [12], the Potency was 0.126 µM (active).

For the molecule `CCOC(=O)NNc1nncc2ccccc12`, the Potency result in [18] is “inactive”. Further, the molecule was called inactive in assay [3] and in assay [5].

Consider `CCN(CC)CCOc1ccc(/C(=C(\Cl)c2ccccc2)c2ccccc2)cc1`, for which the Potency result in assay [10] and in assay [18] was “inactive” throughout. Besides, in assay [12], the Potency is 5.01 µM (active). The call in [3] and in assay [5] was inactive.

As for `O=C1NC(c2cccc([N+](=O)[O-])c2)=CCN1c1ccccc1O`, the call in assay [9], in assay [14] and in assay [17] was inactive. Further, the Potency entry in [10], in assay [12], in assay [15] and in assay [16] was “inactive” throughout. Besides, the Potency result in assay [13] is “inactive and 6.31 µM (active)”.

On to `Cc1ccc2c(Cl)cc(Cl)c(O)c2n1`, for which, in assay [18], the Potency result is “inactive”. The outcome in [3] and in [5] was inactive.

Regarding `Nc1ncnc2nc[nH]c12`, in [18], the Potency result was “inactive”. The outcome in assay [3] and in assay [5] was inactive.

`O=C(O)/C=C(\CC(=O)O)C(=O)O`: the Potency result in assay [18] is “inactive”. Moreover, the molecule was classed as inactive in assay [3] and in [5].

As for `Brc1ccc([C@H]2CN3CCSC3=N2)cc1`, the outcome in assay [9] and in assay [17] was inactive. In addition, in [11], the Potency entry was “inactive”. Further, the Potency in assay [15] is 12.6 µM (active).

Turning to `Cc1nn(-c2ccccc2)c(C)c1/C=N/N1CCN(Cc2ccccc2)CC1`, the Potency result in assay [18] was “inactive”. In [11], the Potency is 10 µM (active).

With `CC(C)N(CCC(=O)c1ccc2ccccc2c1)Cc1ccccc1`, the result in assay [9] and in assay [17] was inactive. The Potency entry in assay [11], in [15] and in [16] was “inactive” each time. Besides, the Potency in assay [12] is 2 µM (active); in assay [20], 2.51 µM (active).

`CC(=O)OCC[N+](C)(C)C`: in [18], the Potency entry was “inactive”. In addition, the molecule was called inactive in assay [3] and in assay [5].

Regarding `COC(=O)c1c(Cl)c(Cl)c(C(=O)OC)c(Cl)c1Cl`, the Potency entry in assay [18] is “inactive”. Moreover, the outcome in assay [3] and in assay [5] was inactive.
